The results in this text go back to the supplement of paper PMC3414501.

For assay [1], the system named is S. cerevisiae SK1 pCDA2-eGFP (USY613), sporulating. The assay can be described thus: CDA2-GFP sporulation assay sensitivity score (z-score vs DMSO controls); higher = stronger inhibition of sporulation, active = hit call of the paper.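 Also: active if sensitivity score above 5.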
The test system of assay [2] is S. cerevisiae AD1-9 (efflux-pump deficient), vegetative growth in YPD. The assay can be described thus: growth sensitivity score (doubling time z-score vs DMSO controls); higher = slower growth, strongly negative scores also mark growth inhibition (complete suppression), active = hit call of the paper. A digest of the protocol:
(§1)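 Optical density of Saccharomyces cerevisiae cultures in microtiter plates was followed every 15 min for 24 hours after seeding at an OD600 of 0.065. Eight solvent-only wells were run per experiment. Growth sensitivity scores were found by subtracting the solvent-only mean from the compound mean and dividing by the solvent-only standard deviation.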

The test system of assay [3] is S. cerevisiae BY4741 (wild-type), vegetative growth in YPD. Described as above. A digest of the protocol: as §1

SMILES strings stand for the structures. Structures can show the parent of a compound that is named as a salt.

For the compound `CNC(=N)NCCC[C@H](N)C(=O)O` [omega-N-Methylarginine] (stock concentration (mM, diluted 1:100): 9.3), the “CDA2-GFP sporulation assay sensitivity score” value in assay [1] was 1.34 (inactive). Further, the growth sensitivity score was -3.59 in assay [2] and -0.56 (inactive) in assay [3].
With `CN(C)CCCC1(c2ccc(F)cc2)OCc2cc(C#N)ccc21` (centres undefined) [Citalopram hydrobromide] (stock concentration (mM, diluted 1:100): 7.9), the “CDA2-GFP sporulation assay sensitivity score” value in assay [1] was -1.83 (inactive). For the same compound, the growth sensitivity score was 0.63 (inactive) in assay [2] and -0.04 (inactive) in assay [3].
As for `COc1ccc(CC2c3cc(OC)c(OC)cc3CC[N+]2(C)CCC(=O)OCCCCCOC(=O)CC[N+]2(C)CCc3cc(OC)c(OC)cc3C2Cc2ccc(OC)c(OC)c2)cc1OC` (centres undefined) [Atracurium besylate] (stock concentration (mM, diluted 1:100): 10), the “CDA2-GFP sporulation assay sensitivity score” value in assay [1] was 17.9 (active). The growth sensitivity score was -2.52 in assay [2] and -0.31 (inactive) in assay [3].
For `OC[C@H]1O[C@@H](Oc2cc(O)cc(/C=C/c3ccc(O)cc3)c2)[C@H](O)[C@@H](O)[C@@H]1O` [Piceid] (stock concentration (mM, diluted 1:100): 10) the same measures were 0.56 (inactive), 0.32 (inactive) and -0.24 (inactive).
In the same order, the values of `O=C1CC2(CCCC2)CC(=O)N1CCNCC1COc2ccccc2O1` (centres undefined) (stock concentration (mM, diluted 1:100): 10) are 19.1 (active), 3.73 (active) and 1.45 (inactive).
Regarding `CCCCC[C@H](O)/C=C/[C@H]1[C@H](O)CC(=O)[C@@H]1CCCCCCC(=O)O` [Prostaglandin E1] (stock concentration (mM, diluted 1:100): 10), the “CDA2-GFP sporulation assay sensitivity score” value in assay [1] is 6.45 (inactive). Besides, the growth sensitivity score in assay [2] was 0.11 (inactive); in assay [3] it was -0.67 (inactive).
In the case of `C[C@]12C=CC(=O)C=C1CC[C@@H]1[C@@H]2[C@@H](O)C[C@@]2(C)[C@H]1CC[C@]2(O)C(=O)COC(=O)CCC(=O)O` (stock concentration (mM, diluted 1:100): 10), the “CDA2-GFP sporulation assay sensitivity score” value in assay [1] was -0.32 (inactive). Further, the growth sensitivity score in assay [2] was -0.63 (inactive); in assay [3] it was -0.61 (inactive).
As to `C#C[C@]1(O)CC[C@H]2[C@@H]3CCC4=CC(=O)CC[C@@H]4[C@H]3CC[C@@]21CC` [Levonorgestrel] (stock concentration (mM, diluted 1:100): 10), in assay [1], the “CDA2-GFP sporulation assay sensitivity score” value was 0.19 (inactive). Also, the growth sensitivity score in assay [2] is -0.41 (inactive); in assay [3], 0.89 (inactive).
In the same order, the values of `Cc1[nH]cnc1CN1CCc2c(c3ccccc3n2C)C1=O` [Alosetron hydrochloride] (stock concentration (mM, diluted 1:100): 8.9) are -0.89 (inactive), -0.69 (inactive) and 3.01 (active).
`CC[C@H](C)C(=O)O[C@H]1CCC=C2C=C[C@H](C)[C@H](CC[C@@H]3C[C@@H](O)CC(=O)O3)[C@H]21` [Mevastatin] (stock concentration (mM, diluted 1:100): 10): the “CDA2-GFP sporulation assay sensitivity score” value in assay [1] is 0.51 (inactive). Moreover, the growth sensitivity score is 130 (active) in assay [2] and 2.89 (active) in assay [3].
In the case of `O=c1c(-c2ccccc2)c1-c1ccccc1` [Diphenylcyclopropenone] (stock concentration (mM, diluted 1:100): 10), in assay [1], the “CDA2-GFP sporulation assay sensitivity score” value was 0.85 (inactive). Besides, the growth sensitivity score in assay [2] was 110 (active); in assay [3] it was 39.9 (active).
`CC(C(=O)O)c1ccc(CC2CCCC2=O)cc1` (centres undefined) [Loxoprofen sodium] (stock concentration (mM, diluted 1:100): 9.1): the “CDA2-GFP sporulation assay sensitivity score” value in assay [1] was -0.04 (inactive). Moreover, the growth sensitivity score in assay [2] is -0.52 (inactive); in assay [3], -0.61 (inactive).
In the same order, the values of `Cc1nccn1CC1CCc2c(c3ccccc3n2C)C1=O` (centres undefined) [Ondansetron hcl] (stock concentration (mM, diluted 1:100): 8.9) are -0.41 (inactive), -1.11 (inactive) and -0.22 (inactive).
For `C#C[C@]1(O)CC[C@H]2[C@@H]3CCc4cc(O)ccc4[C@H]3CC[C@@]21C` [Ethynylestradiol] (stock concentration (mM, diluted 1:100): 10), the “CDA2-GFP sporulation assay sensitivity score” value in assay [1] was 6.44 (inactive). The growth sensitivity score in assay [2] was 229 (active); in assay [3], 2.85 (active).
In the same order, the values of `Oc1ccc(/C=C/c2cc(O)cc(O)c2)cc1` [Resveratrol] (stock concentration (mM, diluted 1:100): 10) are 5.86 (inactive), -0.99 (inactive) and -0.21 (inactive).
For `Cc1c(O)c(=O)ccn1C` [Deferiprone] (stock concentration (mM, diluted 1:100): 10) the same measures were 2.38 (inactive), -1.63 (inactive) and 0.2 (inactive).
Take `CC(=O)N1CCN(c2ccc(OCC3COC(Cn4ccnc4)(c4ccc(Cl)cc4Cl)O3)cc2)CC1` (centres undefined) [Ketoconazole] (stock concentration (mM, diluted 1:100): 10): the “CDA2-GFP sporulation assay sensitivity score” value in assay [1] was 0.13 (inactive). The growth sensitivity score was 155 (active) in assay [2] and 35.3 (active) in assay [3].
With `CN1CCC(=C2c3ccccc3C=Cc3ccccc32)CC1` [Cyproheptadine hydrochloride] (stock concentration (mM, diluted 1:100): 10), the “CDA2-GFP sporulation assay sensitivity score” value in assay [1] was 14 (active). Besides, the growth sensitivity score was 9.58 (active) in assay [2] and 3.38 (active) in assay [3].
